The full list was thinned out, with hits kept by preference.
A1 inh: A1 inhibition. 21,000 tested, 0.51% active. MEF A1-2A-BIM cells, caspase-Glo luminescence, 3 h; percent of clofoctol signal, DMSO as zero. caspase activation, % (concentration not given with the values);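 active = most replicate scores above 10, or exactly half above 10 with mean activity above 10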;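 note: effector caspase 3 and 7 activity cleaving a DEVD luciferin substrate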
Starred values were filed as active, the others as inactive.

SMILES	A1 inh
CC(C)Sc1nnc(OC(=O)N(C)C)n1-c1cccc(C(F)(F)F)c1	0.4
Cc1ccc(S(=O)(=O)N2CCCCC2)cc1C(=O)Oc1cccc2cccnc12	-0.6
CC(=O)OC[C@]12C[C@H](O)C(C)=C[C@H]1O[C@@H]1[C@H](O)[C@@H](OC(C)=O)[C@@]2(C)[C@]12CO2	13.3*
CC(O)CN1CC2CC(C1)c1cccc(=O)n1C2 (stereo unspecified)	0.7
C=C1[C@@H](C)[C@H]2[C@H](Cc3ccccc3)NC(=O)[C@]23OC(=O)/C=C\[C@H](O)CCC[C@@H](C)C/C=C/[C@H]3[C@@H]1O	29.7*
C/C=C(/C)C(=O)O[C@H]1C(C)=C2[C@H]([C@@H]1OC(=O)CCCCC)[C@@](C)(OC(C)=O)C[C@H](OC(=O)CCC)[C@@]1(O)[C@H]2OC(=O)[C@@]1(C)O	1.8
CC(=O)OC1CCC2(C)C(=CCC3C4CCC(=O)C4(C)CCC32)C1 (stereo unspecified)	-1.0
CC(C)(C)c1nc2ccccc2c(=O)n1-c1ccc(F)cc1F	0.0
CC(/C=C/[C@@]1(C)[C@H](C)CCC(=O)[C@@H]1C)=C\Cc1c(O)c(Cl)c(C)c(C=O)c1O	-1.1
C/C=C\C(=O)O[C@@H]1C[C@H]2O[C@@H]3C=C(C)C(=O)C[C@]3(C)[C@]1(C)[C@]21CO1	10.9*
NC1=C(C(=O)OCc2ccccc2)C2(C(=O)Nc3ccc(Br)cc32)C2=C(O1)C(=O)CCC2 (stereo unspecified)	0.2
CC1(C)C(=O)C=C[C@@]2(C)C1C(=O)C(=O)[C@]1(C)C2CC[C@@]2(C)[C@H](c3ccoc3)C[C@H]3O[C@]321 (stereo partly specified)	-1.1
CC1(C)C(C(=O)Nc2nccs2)C1(C)C	0.1
CO[C@H]1[C@H](O)[C@H](O[C@H]2CC[C@]3(C)C4CC[C@]5(C)C(C6=CC(=O)OC6)CC[C@]5(O)C4CC[C@@H]3C2)O[C@@H](C)[C@@H]1O (stereo partly specified)	0.7
CC1=CC2/C=C(\C)CCC(O)C(O)/C=C/C(=O)C23C(=O)NC(CC(C)C)C3C1C (stereo unspecified)	77.1*
CC(C)(C)c1cc(C=C(C#N)C#N)cc(Br)c1O	-1.4
CC1=CC2OC3[C@H](O)C[C@@](C)([C@]34CO4)[C@@]2(CO)[C@H](O)C1=O (stereo partly specified)	2.9
CCn1cnc2c(Nc3cccc(Cl)c3)nc(N[C@@H]3CCCC[C@@H]3N)nc21	26.1*
CCc1ccc(CN2CCN(Cc3ccc(CC)cc3)CC2)cc1	0.2
CN[C@@H]1C[C@@]2(C)O[C@@H]([C@@H]1OC)n1c3ccccc3c3c4c(c5c6ccccc6n2c5c31)C(=O)NC4	83.8*
O=C(c1ccc2nc(N3CCCCC3)sc2c1)N1CCC2(CC1)OCCO2	-0.9
COCc1cc(OC(=O)N(C)C)nc(COc2ccc(Cl)cc2)n1	0.9
CCN(CC)CCc1c(C)c2ccc(O)cc2oc1=O	2.1
Cc1ccc2[nH]cc(CC(C)N)c2c1 (stereo unspecified)	0.3
CCC(C)(O)C(=O)O[C@H]1C(=O)O[C@@H]2C[C@H]3C(C)=CC(=O)[C@@H](O)[C@]3(C)[C@H]3[C@@]4(O)OC[C@]32[C@@H]1[C@@H](C)[C@H]4O (stereo partly specified)	8.9
SMILES	A1 inh
Cc1ccc(NC(=O)c2cccc(OC(=O)N(C)c3ccccc3)c2)cc1C	-1.9
N#CC(c1ccccc1)c1ccccc1	-0.2
CCCCc1nc2ccccc2c(=O)n1-c1ccc(C)cc1	-0.7
CC(C)N(C(=O)SCC(Cl)=C(Cl)Cl)C(C)C	0.7
CN(C(=O)c1ccc(Cl)cc1)c1ccc(Cl)cc1C(=O)c1ccccc1	-0.2
CC(=O)OC[C@]12CCC(C)=C[C@H]1O[C@@H]1[C@H](O)[C@@H](OC(C)=O)[C@@]2(C)[C@]12CO2	15.8*
O=C(CC[N+](=O)[O-])OC[C@H]1O[C@@H](O)[C@H](OC(=O)CC[N+](=O)[O-])[C@@H](OC(=O)CC[N+](=O)[O-])[C@@H]1OC(=O)CC[N+](=O)[O-]	-0.6
C=CC1CN2CCC3(C(=O)Nc4ccccc43)C2CC1/C(=C/OC)C(=O)OC (stereo unspecified)	0.7
CCN1C[C@]2(C)CC[C@H](OC)[C@@]34C2[C@H](O)C([C@@H]13)[C@@]1(OC)C[C@H](OC)[C@H]2C[C@@H]4[C@@H]1[C@H]2O	0.2
Cc1[nH]c2ccccc2c1CCNCC(C)(C)C	-0.4
O=[P+](c1ccccc1)c1ccccc1	0.3
CCSc1nc2ccccc2c(=O)n1-c1cccc(OC)c1	0.3
CC1(C)C(C(=O)Nc2ccc(S(=O)(=O)c3ccc(NC(=O)C4C(C)(C)C4(C)C)cc3)cc2)C1(C)C	-0.2
Cc1nc(-c2ccccc2)nc(OC(=O)N(C)C)c1Oc1cccc(C(F)(F)F)c1	0.0
O=C1NC(=O)C(=Cc2cn(Cc3ccccc3)c3ccccc23)C(=O)N1	32.8*

Screening data from PubChem BioAssay.
